Source: the supplement of paper PMC4100887
± gives the standard deviation of the averaged measurements.

Assays:
[1] = tested on: IMR-90; assay: relative cell viability (ATPlite) vs untreated control (fraction); higher = less toxic; conditions: 1 µM; 72 h
[2] = tested on: K562; assay: as above; conditions: 1 µM; 72 h
[3] = tested on: K562; assay: relative cell viability (ATPlite) vs untreated control, with imatinib (fraction); higher = less toxic; conditions: 1 µM; 72 h; imatinib 0.125 µM

| Compound | relative cell viability [1] | relative cell viability [2] | relative cell viability [3] |
| --- | --- | --- | --- |
| O=c1[nH][nH]c2nnc(-c3c(-c4ccccc4)nn4ccccc34)cc12 [ERK Inhibitor II, Negative control] | 0.966 ± 0.077 | 0.833 ± 0.086 | 0.758 ± 0.019 |
| COc1cc2c(cc1OC)-c1[nH]nc(Nc3cccc(F)c3)c1C2 [PDGF Receptor Tyrosine Kinase Inhibitor IV] | 0.43 ± 0.07 | 0.0468 ± 0.0021 | 0.0404 ± 0.0032 |
| COc1ccc(CNC(=O)Nc2ncc([N+](=O)[O-])s2)cc1 [GSK-3b Inhibitor VIII] | 0.978 ± 0.09 | 0.82 ± 0.048 | 0.713 ± 0.049 |
| O=C1Cc2c([nH]c3ccc([N+](=O)[O-])cc23)-c2ccccc2N1 [Alsterpaullone] | 0.946 ± 0.067 | 0.906 ± 0.074 | 0.812 ± 0.026 |
| Cc1ccc(NC2=CC(=O)c3sc(C)nc3C2=O)cc1 [Cdk4 Inhibitor III] | 0.997 ± 0.032 | 0.782 ± 0.1 | 0.685 ± 0.14 |
| Nc1nc(Nc2ccc(S(N)(=O)=O)cc2)nn1C(=S)Nc1c(F)cccc1F [Cdk1/2 Inhibitor III] | 1.11 ± 0.082 | 0.0545 ± 0.0021 | 0.0471 ± 0.0048 |
| CC(C)n1cnc2c(NCc3ccccc3)nc(NCCCO)nc21 [Bohemine] | 1.03 ± 0.066 | 0.9 ± 0.074 | 0.797 ± 0.029 |
| Oc1cccc(-c2nc(N3CCOCC3)c3oc4ncccc4c3n2)c1 | 0.958 ± 0.099 | 0.741 ± 0.015 | 0.513 ± 0.045 |
| CN1C(=O)C(Cc2c[nH]c3ccccc23)NC1=S (stereo not drawn) [Necrostatin-1] | 0.915 ± 0.058 | 0.921 ± 0.1 | 0.785 ± 0.044 |
| O=C(Nc1ccc(Cl)cc1)c1ccccc1NCc1ccncc1 [VEGF Receptor Tyrosine Kinase Inhibitor II] | 0.987 ± 0.064 | 0.852 ± 0.056 | 0.802 ± 0.036 |
| CCCC(=O)Oc1ccc2[nH]c(C(=O)c3cc4ccccc4[nH]3)cc2c1 [PDGF Receptor Tyrosine Kinase Inhibitor II] | 1.01 ± 0.064 | 0.812 ± 0.097 | 0.77 ± 0.025 |
